# Assay results reported in PubChem BioAssay (NCI).
# Several values for one entry are separate records, joined by “and”; a condition that tells them apart may be missing. Equal entries are not always repeated. The panel holds about 83,000 compounds, 20% with a hit somewhere; the sample as a whole holds those more often.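 Assay: single dose, 48 h. Readout: percent growth (0 = no net growth; negative = cell death). Active: <10.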 Values without a mark were called inactive. Activity calls are given as the source filed them.
# System: HL-60(TB) leukemia
# Assay: NCI-60 one-dose screen, 48 h (100 = growth as untreated, 0 = no growth, -100 = all killed)
# Details: 10 µM unless noted
row,SMILES,growth
1,COc1ccc(C(=O)c2c(N)nc3n2CCCC3)cc1OC,94.1%
2,O=C1Nc2cc(Cl)ccc2/C1=C/c1ccc(N2CCOCC2)s1,93.4%
3,COc1ccc(C2=Nc3c/c(=C\c4c(O)[nH]c5ccc(Cl)cc45)ccc3=N2)cc1,6.79% (active)
4,Cc1cc(O)ccc1C1=NN(c2ccc(S(N)(=O)=O)cc2)C(=O)CC1,4.22% (active)
5,O=C(/C=C/c1cn(-c2ccccc2)nc1-c1ccc([N+](=O)[O-])cc1)c1ccc(Cl)cc1,69.1%
6,N=C(N)c1ccc(-c2ccc(-c3cncc4ccccc34)s2)cc1F,-45.5% (active)
7,CCOC(=O)C1(Cc2ccccc2)CCN(Cc2cccc(OC)c2O)CC1,-11.6% (active)
8,CC(C)CC(CC1=CCC2CC1C2(C)C)C1=C(O)C(C)(C)C(=O)C(C)(C)C1=O (stereo not given),-45.3% (active)
9,Cn1cc(-c2csc(-c3cn(CCNC(=O)OC(C)(C)C)c4ccccc34)n2)c2cccnc21,45.9%
10,C=C1C(=O)O[C@H]2[C@H]1CC/C(Cn1cc(CNCCc3c[nH]c4ccccc34)nn1)=C\CC[C@@]1(C)O[C@@H]21,26.1%
11,O=C(NCCNc1nccc(-c2c(-c3cccc(O)c3)nc3sccn23)n1)c1cccc(C(F)(F)F)c1,95.5%
12,N#CC1=C(N)Oc2cc(N)ccc2C1c1ccc(F)cc1 (stereo not given),88.9%
13,COC(=O)/C(CCC=C(C)C)=C1\[C@@H](OC(C)=O)C[C@@]2(C)[C@H]1C[C@@H](O)[C@H]1[C@@]3(C)CC[C@H](NCCCNCCCCNCCCN)[C@@H](C)[C@@H]3CC[C@@]12C,37.2%
14,N#CC1C=CN(CC(N)=O)c2ccc3cccnc3c21 (stereo not given),92.7%
15,O=C1NN(C(=O)c2ccccc2)C(c2ccc(Cl)c(Cl)c2)=C/C1=C\c1ccccc1[N+](=O)[O-],12.7% [6.75 µM]
16,COc1ccc(S(=O)(=O)ON=C2C=C(C)C(=O)C(C)=C2)cc1,43.7%
17,C#Cc1ccc(-n2c(/C=C/c3ccc(Cl)c(F)c3)nc3ncccc3c2=O)cc1,-35.9% (active)
18,O=c1oc2cc(OS(=O)(=O)c3ccc(F)cc3)ccc2c2c1CCCCC2,60.6%
19,CCOC(=O)c1cc(-c2ccc([N+](=O)[O-])cc2)n(-c2ccc(C(=O)O)c(O)c2)c1C,31%
20,CCOC(=O)c1cc(C)[nH]c(=O)c1C#N,121%

row,SMILES,growth
1,CCc1ccccc1NC(=O)/C(C#N)=C/c1ccc(OC)cc1,138%
2,COc1cccc([C@H]2c3[nH]c4ccccc4c3C[C@H]3C(=O)N(CCCCCCC(=O)NO)CC(=O)N23)c1,31%
3,COCCn1c(Nc2ccc(C(=O)NO)cc2)nc2ccccc21,11.9%
4,Nc1nc2c([nH]1)c1[nH]c3ccccc3c1c1[nH]c3ccccc3c21,25.5%
5,O=C(Nc1ccc(-c2nc(-c3cccc(OCCN4CCOCC4)c3)c(-c3ccnc(Br)c3)[nH]2)cc1)c1ccccc1,-41.2% (active)
6,CC(=O)/C(=C\c1c(-c2ccccc2)[nH]c2ccccc12)S(=O)(=O)c1ccccc1,-68.4% (active)
7,COc1cc(-c2cc(/C=C3\CCCCC3=O)[nH]n2)cc(OC)c1OC,97.9%
8,Cc1ccc(Nc2cc(N)nc(N)n2)cc1Cl,98.7%
9,CC1(C)OC2C(CO[Si](C)(C)C(C)(C)C)OC(n3c(I)c(C#C[Si](C)(C)C)c(=O)[nH]c3=O)C2O1 (stereo not given),69.5%
10,O=C(CCc1ccc(O)cc1)N/N=C/c1cc(Br)ccc1O,-6.29% (active)
11,O=C(CCl)N1CCCc2ccccc21,93.3%
12,COc1cccc(-c2nn(-c3ccccc3)cc2-c2ccnc(NCCCNC(=O)Nc3ccc(Cl)c(Cl)c3)c2)c1,16.8%
13,Cc1cn(-c2cc(NC(=O)c3cncc(C#Cc4cnc(N)c5ncccc45)c3)cc(C(F)(F)F)c2)cn1,18.7%
14,COc1cc(CN(CCC(O)N2CCCC2=O)Cc2ccc3c(c2)OCO3)cc(OC)c1OC (stereo not given),90.6%
15,CC1=C[C@H]2c3c(c(O)c(O)c4oc5cc(O)cc(O)c5c(=O)c34)[C@H](c3cc(O)c(O)c4oc5cc(O)cc(O)c5c(=O)c34)[C@H]2C(C)(C)C1,2.23% (active) and -3.82% (active)
16,CCC(C)CC(C)C(=O)c1c(O)ccn(OC)c1=O (stereo not given),94.6%
17,Cc1cc2c(O)c(-c3cccc(Cl)c3)c3sc(=O)oc3c2cc1C,23.2%
18,COc1ccc(-c2csc(NC(=O)CN3CCN(c4cc5c(cc4F)c(=O)c(C(=O)O)cn5C4CC4)CC3)n2)cc1,-25% (active)
19,COC(=O)C1=C(C(=O)ONCCN(C)C)C2C=CC1(C(Cc1ccccc1)Nc1ccc(F)cc1)O2 (stereo not given),35.8%
20,Cc1cc(N)c2ccccc2[n+]1CCCCCCCCCC[n+]1c(C)cc(N)c2ccccc21,-65% (active) and -69.4% (active)
